Data on 91 compounds can be found in PubChem BioAssay AID1852 (Sanford-Burnham Center for Chemical Genomics, 2009).

Out of some 2,500 compounds screened, about 1,100 (44%) were called active. The set was probably picked from earlier hits. The list shows a part of the results. Unmarked numbers belong to inactive results.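 How the source made its calls: active means inhibition above 50% at 4 µM in the single-point screen; inactive means inhibition of 50% or less.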

This assay in a line: blockers of TNF-a NF-kB luciferase induction – cell-based, HEK293T NF-kB-Luc, luminescence, selectivity assay for NOD1/NOD2 signaling inhibitor project, primary screen (AID 1852). The note with it: TNF-a induced, 14 h, at 4 µM, hits give high values.
The inhibition is the drop in the measured response relative to a control, in per cent. As to `CNC(=O)COC(=O)c1ccccc1C(=O)c1ccc(Cl)c([N+](=O)[O-])c1`, the inhibition was 81.6% (active). The same measure for `CCN(CC)S(=O)(=O)c1cccc(C(=O)Nc2nc3cc4c(cc3s2)OCCO4)c1`: 22%. The same measure for `Cc1ccc(-c2n[nH]c(=S)n2/N=C/c2ccncc2)cc1`: 4.6%. The same measure for `CC1=CC(=O)C=C(C)C1=NOS(=O)(=O)c1ccccc1`: 48.1%. For the compound `CC(=O)c1c(C)oc2ccc(N(C(C)=O)S(=O)(=O)c3ccc(F)cc3C)cc12`, the inhibition was -8.7%. The same measure for `COc1ccccc1-c1cc(C(F)(F)F)nc(S(C)(=O)=O)n1`: 68.8% (active).

As for `O=C1/C(=C/c2ccncc2)CCC/C1=C\c1ccncc1`, the inhibition was 89.9% (active).

With `Nc1[nH]n2c(=O)cc(-c3ccccc3)nc2c1N=Nc1ccccc1`, the inhibition is 64.7% (active). The same measure for `O=C1S/C(=C\c2ccc(O)c([N+](=O)[O-])c2)C(=O)N1Cc1cccc([N+](=O)[O-])c1`: 19.6%; for `NC(=O)c1sc2nc3c(c(-c4ccco4)c2c1N)CCCC3`: 83.5% (active); for `CCOc1ccccc1NC(=O)CSc1nc2nc(-c3cccs3)cc(C(F)(F)F)c2c(=O)[nH]1`: 74.5% (active). In the case of `COc1ccc2c(c1)oc(=O)c1ccccc12`, the inhibition was -18.4%. Take `Cc1ccc(OCc2nnc(SC3CCc4ccccc4C3=O)n2C)cc1` (stereo unspecified): the inhibition was 17.5%. As for `Cc1ccc(NC(=O)c2ccc(S(=O)(=O)NCC3CCCO3)cc2)cc1C` (stereo unspecified), the inhibition is 4.7%.

With `CC(C)c1ccc(-c2nc3ccccc3s2)cc1`, the inhibition is 14.5%.

With `O=C(Nc1cccc(NC(=O)c2ccc(-c3cccc(Br)c3)o2)c1)c1ccco1`, the inhibition is -15.4%. The same measure for `Cc1ccc(S(=O)(=O)Nc2nc3ccccc3nc2Nc2cccc(S(=O)(=O)N3CCCC3)c2)cc1`: 71% (active).

For the compound `COc1ccc(-c2cc(=O)oc3cc(O)ccc23)cc1`, the inhibition was 2.6%. The same measure for `O=C(NNC(=O)c1ccccc1OCc1ccc(F)cc1)c1ccccc1O`: 51.1% (active); for `Cc1csc2ncnc(N3CCN(S(=O)(=O)c4cccc(C(F)(F)F)c4)CC3)c12`: 44.4%; for `O=C(NNC(=S)NC(=O)c1cccc([N+](=O)[O-])c1)c1ccc(Br)cc1`: -11.7%.

As to `COc1ccc(-c2cn(-c3ccc(C)cc3C)c(=S)[nH]2)cc1OC`, the inhibition is 18.3%. The same measure for `O=c1c2cc(Br)ccc2nc(-c2cccc(C(F)(F)F)c2)n1O`: 65% (active). In the case of `CC(=O)c1cccc(NS(=O)(=O)c2ccc(NC(=O)N3CCCCC3)cc2)c1`, the inhibition was 19.3%.

On to `Cc1cc(C)c(S(=O)(=O)/N=C2/C=C(Sc3ncn[nH]3)C(=O)c3ccccc32)cc1C`, for which the inhibition was 75.1% (active). The same measure for `CCCCCCCn1ccc(=N)cc1`: 20.9%. For `CCOc1ccc(NS(=O)(=O)c2cc(Cl)ccc2OC)cc1`, the inhibition is 10.6%. The same measure for `O=C(N/N=C/c1ccc([N+](=O)[O-])s1)c1ccccc1Br`: 50.8% (active); for `O=C(Nc1ccc(Cl)c(Cl)c1)Nc1ccc(Br)cc1F`: 106% (active); for `O=C(Nc1nc2c(Cl)cccc2s1)c1ccc([N+](=O)[O-])o1`: 6.3%. In the case of `COc1ccc(OC)c(Nc2c3c(nc4ccccc24)CCC3)c1`, the inhibition was 49.6%. The same measure for `COc1cc(/C=C2\SC(N3CCC(C)CC3)=NC2=O)ccc1O`: 1.4%; for `N#Cc1ccsc1NC(=O)c1cccc([N+](=O)[O-])c1`: 20.9%. The same measure for `O=C(c1ccc(S(=O)(=O)Cc2ccccc2Cl)c([N+](=O)[O-])c1)N1CCN(c2ccccn2)CC1`: 58.6% (active); for `CN(Cc1ccc(F)cc1)S(=O)(=O)c1nnc(NC(=O)c2ccccc2)s1`: 21%; for `Cc1csc(SCC(=O)Nc2cccc3nsnc23)n1`: 100% (active).

With `O=C(Nc1ccc(Oc2cccnc2)nc1)c1ccc(C(F)(F)F)cc1`, the inhibition was 42.6%. The same measure for `O=c1cc(C(F)(F)F)[nH]c2ccc(OC(F)(F)F)cc12`: 78.8% (active); for `C/C(=N\NC(=O)c1cccc(Br)c1)c1ccccn1`: 98% (active); for `COc1cc(/C=C/c2ccc3cccc(O)c3n2)cc(Br)c1OC`: 28.6%. Take `Cc1nc(N2CCN(c3ccccn3)CC2)c2c(C)c(C(=O)Nc3ccccc3F)sc2n1`: the inhibition was 4.6%. The same measure for `COc1ccc2c(c1)c(=O)oc1c(C)c(OCc3ccc(C(=O)O)cc3)ccc12`: 34.1%; for `COc1cccc(N=Nc2ccc3cccnc3c2O)c1`: 54.2% (active); for `CCNS(=O)(=O)c1ccc(NC(=O)Cn2cc([N+](=O)[O-])cn2)cc1`: 25%.

For the compound `COc1cccc(Cn2c(NCc3cccnc3)nc3c2c(=O)n(C)c(=O)n3C)c1`, the inhibition was 37.8%. The same measure for `CC(C)CC(=O)/C=C/n1c(=S)oc2ccccc21`: 76.6% (active). The same measure for `COc1ccc2sc3c(=O)[nH]c4ccccc4c3c2c1`: 54.1% (active); for `Cc1c(Cl)cccc1NC(=S)NNc1ncc(C(F)(F)F)cc1Cl`: 28.7%; for `O=C(CCl)N(c1ccccc1)c1ccccc1`: 63.7% (active). The same measure for `CC(=O)NC(c1ccco1)c1ccc2cccnc2c1O` (stereo unspecified): 26.6%. With `O=C(CCl)c1cc2c3c(c1)CC(=O)N3CCC2`, the inhibition is 90.7% (active).

Turning to `Cc1ccc(C(=O)OCn2ncc(Cl)c(Cl)c2=O)cc1`, the inhibition is 88.1% (active). The same measure for `O=C(NCCc1ccccc1)c1ccc2c(c1)OCCCO2`: 100% (active). The same measure for `COc1ccc(-c2nc3nc(N)nn3cc2C)cc1F`: 22.9%; for `CCOc1ccc(-n2c(C)c(C(C)=O)c3cc(OC(C)=O)ccc32)cc1`: 78.7% (active). In the case of `O=C(Cc1ccc(Cl)cc1Cl)Nc1ccncc1Cl`, the inhibition was 50% (active).

`COc1ccc(N2CCN(C(=O)CCC(=O)N3CCOc4ccc(C)cc43)CC2)cc1`: the inhibition is 40.5%. The same measure for `Cc1ccc(NC(=O)CC(=O)c2ccc([N+](=O)[O-])cc2)cc1S(=O)(=O)Nc1cccc(Cl)c1`: 15.2%. The same measure for `O=c1oc2ccccc2c(Nc2ccc(F)cc2)c1[N+](=O)[O-]`: -32.2%; for `CCN1/C(=C\c2ccc3cc(C)ccc3[n+]2CC)Sc2cc(C)c(C)cc21`: 65.4% (active). The same measure for `COc1ccc(S(=O)(=O)Nc2ccc(OCC(=O)O)cc2)c2ccccc12`: -2.2%; for `CC1=C(C(=O)NC2CCCc3c2cnn3-c2ccc(F)cc2F)OCCO1` (stereo unspecified): 40.2%.

As for `CC(Sc1nnc2c(n1)[nH]c1ccccc12)C(=O)NC1CCCCC1` (stereo unspecified), the inhibition was 30%. The same measure for `Cc1ccc2c(C(=O)CCl)c(C)[nH]c2c1`: 83.2% (active). `O=[N+]([O-])c1cccnc1S(=O)(=O)c1ccccc1`: the inhibition was 69.6% (active). The same measure for `Cc1ccc(Sc2ccc(/C=C3/C(=O)NN(c4ccccc4)C3=O)o2)cc1`: -8.6%. The same measure for `Cc1nc(C)c(C(=O)NNS(=O)(=O)c2ccc3ccccc3c2)s1`: 21.5%; for `CCC1CCCCN1S(=O)(=O)c1ccc(C(=O)Nc2nnc(-c3ccccc3Cl)o2)cc1` (stereo unspecified): 70.3% (active); for `O=C(c1ccc(Cl)cc1)C1CCCN(Cc2cnn(-c3ccccc3)c2)C1` (stereo unspecified): 5.5%. The same measure for `CCCCCCc1cc2cc(C(=O)OCC)c(=O)oc2cc1O`: 9.4%; for `Clc1ccccc1/C=C/c1nc(-c2ccccn2)no1`: -22.3%. Take `O=C(c1cc2nc(-c3ccc(F)cc3)cc(C(F)(F)F)n2n1)N1CCCCC1c1cccnc1` (stereo unspecified): the inhibition was 34.3%. The same measure for `COc1cccc(NC(=O)Nc2cccc(C(=O)O)c2)c1`: 65.7% (active); for `Cc1nc(N2CCN(C(=O)COc3ccccc3)CC2)c2c(C)c(C)sc2n1`: 23.4%; for `CN1CCN(c2ccc(C(CC(N)=O)NC(=O)c3ccccc3)cc2[N+](=O)[O-])CC1` (stereo unspecified): 10.7%.

Regarding `CCOc1ccc(C(=O)NC2CCN(C(=O)Nc3ccccc3OC)CC2)cc1`, the inhibition is 14.2%. Turning to `O=C(Cn1ncc(Cl)c(Cl)c1=O)N1CCc2ccccc21`, the inhibition is 73% (active).

`Cc1ccc(C(=O)Nc2sc(C)c(-c3ccccc3)c2C(N)=O)cc1[N+](=O)[O-]`: the inhibition was -277%. The same measure for `O=C(CCl)Nc1cc(-c2ccccc2)nn1-c1ccccc1`: -25.8%.

With `Fc1ccc(CNc2ncnc3cc(Cl)ccc23)cc1`, the inhibition was 39.9%. The same measure for `O=C(Nc1nc2c(F)cc(F)cc2s1)c1ccc([N+](=O)[O-])o1`: -4%; for `CN(C)S(=O)(=O)c1cccc(NC(=O)CSc2cccc3cccnc23)c1`: 100% (active); for `O=C(c1ccc(S(=O)(=O)Cc2cc(F)ccc2F)c([N+](=O)[O-])c1)N1CCCCC1`: -1.2%. The same measure for `CCOC(=O)C1=C(C)N=c2s/c(=C/c3cccc([N+](=O)[O-])c3O)c(=O)n2C1c1ccccc1` (stereo unspecified): 74.5% (active); for `Cc1nnc(N2CCCC(C(=O)Nc3cc(F)ccc3F)C2)c2nn(-c3ccccc3)c(C)c12` (stereo unspecified): 95.7% (active); for `CCOC(=O)c1csc(Nc2nc3ccc(F)cc3s2)n1`: 106% (active). In the case of `CC(=O)O[C@]1(C(C)=O)CC[C@H]2[C@@H]3C=CC4=CC(=O)C=C[C@]4(C)[C@H]3CC[C@@]21C`, the inhibition was 32.7%. The same measure for `COCCn1c(C)cc(C(=O)COc2ccc(C)nc2[N+](=O)[O-])c1C`: 79.2% (active); for `O=C(CN1C(=O)c2ccccc2S1(=O)=O)c1ccc(F)cc1`: 29.1%; for `Nc1nccc(-c2ccc(-n3cnc4ccccc43)cc2)n1`: 67% (active).

As for `Cc1cccc(NC(=O)c2cccc(NS(=O)(=O)c3ccc(Cl)cc3)c2)c1`, the inhibition was 23.1%.
